# The panel holds about 83,000 compounds, 20% with a hit somewhere; the sample as a whole holds those more often.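 Method: cells in 96-well plates; compound added at one concentration; 48 h incubation; percent growth measured; values under 10 scored active.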 The source made the active and inactive calls.
# System: MDA-MB-468 breast
# Experiment: NCI-60 one-dose screen, 48 h (100 = growth as untreated, 0 = no growth, -100 = all killed)
# Conditions: 10 µM unless noted
row,SMILES,growth
1,O=C(/C=C1\C(=O)N(Cc2ccc([N+](=O)[O-])cc2)c2ccccc21)c1ccc(OCCN2CCCC2)cc1,59.4% (inactive)
2,CN(c1ccc(Cl)cc1)S(=O)(=O)c1ccc(-c2cnc(C3CC3)o2)cc1,22.7% (inactive)
3,O=C(CSc1nnc(-c2cccs2)n1-c1ccccc1)Nc1ccc(F)cc1,88.7% (inactive)
4,O=C1CCCC=CC[C@H]2C=C(Cl)C(=O)C2=CC[C@H](CCCCC(F)(F)F)OC(=O)CCCC=CC[C@H]2C=C(Cl)C(=O)C2=CC[C@H](CCCCC(F)(F)F)OC(=O)CCCC=CC[C@H]2C=C(Cl)C(=O)C2=CC[C@H](CCCCC(F)(F)F)O1,59.9% [6.25 µM] (inactive)
5,NS(=O)(=O)c1ccc(N2CC(c3nc4ccccc4[nH]3)CC2=O)cc1 (stereo not given),113% (inactive)
6,CC(NC(=O)CCl)c1ccccc1 (stereo not given),89% (inactive)
7,N#CC1C(=O)SC2c3ccccc3C(=O)c3ccccc3C12 (stereo not given),89.4% (inactive)
8,Nc1nc2c(s1)CCc1cn(S(=O)(=O)c3ccccc3)cc1-2,83.2% (inactive)
9,O=C1CCc2ccccc2N1,98.8% (inactive)
10,CCCCOc1ccc(NC(=O)n2nc(NC(C)=O)c3cc(NC(C)=O)ccc32)cc1,111% (inactive)
11,Nc1ccccc1NS(=O)(=O)c1ccc(Cl)cc1,99.1% (inactive)
12,CSc1nc(NCCCNc2ccnc3cc(Cl)ccc23)cc(-c2ccccc2)n1,11.3% (inactive)
13,Cc1cccc(N2CCN(C(=S)c3ccc4c(c3)OCO4)CC2)c1,-37.6% (active)
14,CCN=Cc1c(O)c(O)c(C(C)C)c2cc(C)c(-c3c(C)cc4c(C(C)C)c(O)c(O)c(C=NCC)c4c3O)c(O)c12,55.7% (inactive)
15,CCn1c(=O)n(C)c2c(=O)n(C)c(=O)n(C)c21,103% (inactive)
16,Cn1cc(-c2nc(-c3c[nH]c4ncccc34)cs2)c2cccnc21,-6.43% (active)
17,CN(CCCCN(C[C@H]1Cc2ncccc2CN1)[C@H]1CCCc2cccnc21)C1CCC(F)(F)CC1,95.3% (inactive)
18,O=C(NCCNc1nccc(Nc2ccc(S(=O)(=O)Nc3ccccn3)cc2)n1)c1cccc([N+](=O)[O-])c1,105% (inactive)
19,CCCCc1n(Cc2ccc3ccccc3n2)cc[n+]1Cc1ccc2ccccc2n1,-30% (active)
20,Oc1ccc(C(c2ccc(O)cc2)c2ccc(Br)cn2)cc1,-35.7% (active)

row,SMILES,growth
1,N#Cc1c(N)nc(Cl)c(C#N)c1C(=O)c1ccccc1,-6.56% (active)
2,O=C(NC1CC1)c1ccc(-c2nc3ccc4[nH]ncc4c3c3c2CCCC3)cc1,8.81% (active)
3,CN(C)Cc1c(-c2ccccc2)[nH]c2ccccc12,103% (inactive)
4,C#Cc1nc(C(C)=O)cs1,90.5% (inactive)
5,C=C[C@]1(C)C=C2C(=O)[C@@]3(O)OC(=O)[C@@]4(CCCC(C)(C)[C@H]34)[C@@]2(O)CC1,-84.4% (active)
6,Nc1cc(C(=O)O)cc(-n2c(O)c(C=C3N=c4ccccc4=N3)sc2=S)c1,105% (inactive)
7,CCCCCCCCCCCCNC(=O)[C@H]1CSC(c2ccc(OC)c(F)c2)N1 (stereo not given in full),-81.4% (active)
8,CC(C)C[C@H](C(=O)O)N(C)C(=O)[C@@H]1CCCN1C(=O)[C@H](C)OC(=O)[C@H](CCC(N)=O)NC(=O)[C@@H]1CCC(=O)N1,107% (inactive)
9,COc1ccc(CN2C(=O)OC(C)(COC(C)=O)C2=O)cc1 (stereo not given),92.9% (inactive)
10,CCCCCCCCCCCCCCCC(=O)O[C@@H]1[C@@H](O)[C@@H](O)C([C@H](NC(=O)[C@@H]2C[C@@H](CCC)CN2C)[C@H](C)Cl)O[C@@H]1SC (stereo not given in full),97.9% (inactive)
11,Clc1ccc2c(NCCNc3nc(Cl)nc4ccccc34)ccnc2c1,-88.6% (active)
12,OC1CCCN(Cc2ccccc2)C1 (stereo not given),103% (inactive)
13,Cc1ccc(C2C=C(c3ccc(Cl)cc3)N=C3SC=CN32)c(Br)c1 (stereo not given),69.7% (inactive)
14,COc1ccc2nccc(Cl)c2c1,100% (inactive)
15,CCN1C(=S)N(c2ccccc2)C2NC(=S)N(/N=C/C=C/c3ccccc3OC)C21 (stereo not given),6.55% (active)
16,CC1(C)CC[C@]2(CO)CC[C@]3(C)[C@](O)([C@H](O)C[C@@H]4[C@@]5(C)CCCNC(C)(C)[C@@H]5CC[C@]43C)[C@@H]2C1,81.3% (inactive)
17,CCOC(=O)c1ccc2c(c1)c1c(C)c3cnccc3c(C)c1n2C,-81.8% (active)
18,Nc1ncc(-c2ccc3ncnc(Nc4cncc(Cl)c4)c3c2)cn1,7.6% (active)
19,O=C1/C(=C/c2ccccn2)SC(=S)N1N1CCOCC1,101% (inactive)
20,O=C1CN(CCN2CC(=O)NC(=O)C2)CC(=O)N1,94.8% (inactive)
